From PubChem
IL-1B inflam inh – blocks inflammasome-driven IL-1 beta release | activity change, % at 57.5 µM | actives 4.7% (n = 360,000) | AID 743279 | THP-1 LPS/ATP IL-1B secretion, AlphaLISA, 16 h; active compounds read low; in the data active means activity change below about -50%; inconclusive means mostly about -30% to -49%
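THP-1 cells pretreated 1 hr with compounds (up to 57.5 uM final), then stimulated with LPS (250 ng/mL final) plus ATP (1.25 mM final); secreted IL-1B measured by AlphaLISA after 16 hr, decreased signal indicating inhibition.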
ALOX12 inh – blocks human arachidonate 12S-lipoxygenase | AID 1671190 | Potency, µM (titrated, usually from 108 µM), hits mostly inhibitors | actives 1.1% (n = 580,000) | P18054 | purified 12hLO, xylenol orange hydroperoxide absorbance
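Purified human 12hLO (150 nM final) in 25 mM Hepes, 0.01% Triton X-100, pH 7.0 was preincubated 15 min at room temperature with compound. Then 40 uM arachidonic acid was added, 30 min. Hydroperoxide was read by Fe-XO absorbance ratio 573/405 nm.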
HT1080 IDH1KD tx – toxicity to HT-1080 IDH1 knockdown cells (counter line) | AID 686971 | Potency, µM (series often up to 46.1 µM), actives largely listed as cytotoxic | HT-1080 IDH1 knockdown viability, ATP luminescence, 48 h | actives 2% (n = 360,000)
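CellTiter-Glo luminescence after 48 h compound exposure at 37 degrees C of IDH1-knockdown HT-1080 cells in 5% FBS RPMI. %Activity scaled between DMSO wells and cell-free media wells, with curves fitted and assigned curve classes.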
TDP1 cell CPT – DT40-hTDP1 cell growth loss with CPT; chicken DT40 Tdp1-/-;hTDP1 cells + 20 nM CPT, ATP luminescence, 48 h; Potency, µM (titrated, usually from 46.2 µM), hits mostly inhibitors; actives 12% (n = 420,000); AID 686979; further: nearly all actives have a fitted effect of over 55% in size
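Cell growth measured by CellTiter-Glo luminescence after a minimum 48 h, 37 C compound exposure with 20 nM CPT in Tdp1-knockout DT40 cells stably expressing hTDP1, seeded 400/well; qHTS titration format.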
HT1080NT lethal – kills 2HG-producing HT-1080-NT fibrosarcoma cells. HT-1080-NT fibrosarcoma viability, CellTiter-Glo ATP luminescence, 48 h. Potency, µM (titrated, usually from 46.1 µM), actives largely listed as cytotoxic. actives 1.6% (n = 360,000);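 further: NT is the 2HG producing partner of a matched IDH1 knockdown line; nearly all actives have a fitted effect of over 55% in size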
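HT-1080-NT; 750 cells/well; 5% FBS RPMI; 48 h compound, 37 degrees C; CellTiter-Glo luminescence; curve fitting and curve-class assignment.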
DT40 TDP1 no CPT – qHTS for Inhibitors of human tyrosyl-DNA phosphodiesterase 1 (TDP1): qHTS in cells in absence of CPT. DT40 Tdp1-/- hTDP1 cells, no CPT, ATP luminescence, 48 h. Potency, µM (top dose mostly 46.2 µM), actives largely listed as inhibitors. actives 15% (n = 420,000); further: nearly all actives have a fitted effect of over 55% in size
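Camptothecin absent (DMSO only). Human TDP1-complemented DT40 knockout cells, 400 cells/well, 37 °C for minimum 48 hr; ATP measured via CellTiter-Glo, 30 min dark incubation, luminescence.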
Hits are given with their value; - = inactive; ? = inconclusive; . = no result given; ! = a repeat was not active. Many of the other results were omitted from the sample, so hits are more common in it than they were. Unless noted, the call rests on the fitted dose curve; in most records, active means well fitted curve in the direction sought with a large enough effect; inconclusive means small, poorly fitted or top-dose-only effect, or another doubt; inactive means no such curve, though single readings can be large; an effect the other way counts as inactive or inconclusive.

SMILES	IL-1B inflam inh	ALOX12 inh	HT1080 IDH1KD tx	TDP1 cell CPT	HT1080NT lethal	DT40 TDP1 no CPT
Cc1[nH]n(-c2ccc(Cl)cc2)c(=O)c1N=Nc1cccnc1	-	-	-	18µM	-	16µM
COCc1nncn1C1CCN(C(=O)c2cc(F)ccc2Cl)CC1	.	-	.	.	.	.
CC(=O)N1CCc2c(sc3c2c(=O)n(-c2ccc(C)cc2)c(=O)n3CC(=O)Nc2ccccc2)C1	.	-	.	?	.	16µM
Cc1ccc(-c2nn(-c3ccccc3)cc2/C=C(\C#N)C(=O)NCc2ccccc2)cc1	-	-	-	-	-	?
O=S(=O)(c1ccc(Br)cc1)N1CCN(c2ccccc2)CC1	-	-	-	-	-	-
c1csc(CNc2nc(-c3ccc4c(c3)OCO4)nc3ccccc23)c1	.	11µM	.	?	.	?
O=C([C@@H]1C[C@H](F)CN1S(=O)(=O)c1ccccc1F)N1CCCCC1	.	-	.	.	.	.
COc1cc(NC(=O)Cc2ccc(OC)c(S(=O)(=O)N3CCOCC3)c2)c(OC)cc1Cl	-	-	-	?	-	?
Cc1cccc(C)c1-n1nnnc1C(C)(C)N1CCN(N=O)CC1	-	?	-	-	-	-
CCN(C1CCOCC1)C1CN(C(=O)c2nccn2C)C1	.	-	.	.	.	.
CN(C)c1ccc(C(=O)Nc2cccc(-c3nc4cccnc4s3)c2)cc1	.	-	.	5.8µM	.	10µM
C/C(Cn1nnc([N+](=O)[O-])n1)=N\NC(=O)c1ccc(O)cc1	-	-	-	15µM	?	13µM
CN1CCc2c(c3ccccc3n2Cc2ccccc2)C1	-	-	16.4µM!	16.4µM	?	18.4µM
CN(C)c1ccc(/C=C2\C=Cc3ccccc32)c(Cl)c1	.	.	.	?	.	13µM
Cc1[nH]n(-c2ccccc2)c(=O)c1/C=N/NC(=O)C(C)C	-	?	-	15µM	-	?
O=C1C2C(C(=O)N1c1ccncc1)C1C=CC2C12CC2 (stereo not drawn)	-	-	-	?	-	-
CCN(CC(=O)NCc1cccs1)C(=O)c1cccc(S(=O)(=O)N(CC)c2ccccc2)c1	-	-	-	?	-	23µM
O=C(NNc1c2ccccc2nc2ccccc12)c1cccc(O)c1	-80	-	-	?	-	12µM
O=C(C1CCN(Cc2ccc(F)cc2)CC1)N(CCO)Cc1ccccc1	-	-	-	-	-	-
Cc1cc(C)[n+](C)n1-c1ccccc1	.	17.8µM	.	.	.	.
COC(=O)c1ccc(Nc2ncnc3c2cnn3C)cc1	.	-	.	-	.	-
Cc1cc(=O)[nH]c(N/N=C/c2c[nH]c3ccccc23)n1	-	-	-	?	-	?
CC(C)CCN(CC(=O)NCc1ccc(F)cc1)S(=O)(=O)c1ccccc1F	-80	-	-	23µM	-	?
CCC(NC(=O)CCc1ccsc1)c1ccccc1OC (stereo not drawn)	.	-	.	.	.	.
COc1ccc(N(C(C)C(=O)Nc2ccccc2Sc2ccccc2)S(C)(=O)=O)cc1 (stereo not drawn)	.	-	.	.	.	.
CC(Sc1nn(-c2ccc(F)cc2)c(=S)s1)C(=O)c1c(N)n(C)c(=O)n(C)c1=O (stereo not drawn)	-	-	-	?	-	13µM
COc1cc(C(C)=O)ccc1OCCN1CCC(Cc2ccccc2)CC1	-64.3	?	?	?	-	?
CC(=O)Nc1cccc(-c2ccnc3c2CC(C(=O)NCc2cccnc2)O3)c1 (stereo not drawn)	-	-	?	-	?	?
CC(C)(C)c1ccc(C2(C)NC(=O)N(Cc3ncc(-c4ccccc4)o3)C2=O)cc1 (stereo not drawn)	.	-	.	.	.	.
